Results published in PubChem BioAssay (NCATS).
Inconclusive results are not listed. Unless noted, the call rests on the fitted dose curve; in most records, active means well fitted curve in either direction with a large enough effect (not every such curve was filed as active); inconclusive means small, poorly fitted or top-dose-only effect, or another doubt; inactive means flat fitted curve, though single readings scatter.

Tests used:
[1] = AP1 Signaling Pathway (AID 357); details: ME-180 AP-1-bla reporter, EGF-induced, beta-lactamase ratio, 5 h; at 17.2 µM (top of the series) unless noted; further: on the % scale 0 is the no-effect control and ±100 the full control effect
How it was run: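 In this screen, ME-180 cells in Opti-MEM with 0.5% dialyzed FBS received EC50 EGF and compound titrations for 5 h. AP-1 reporter beta-lactamase was detected via CCF4 ratio, giving AC50 for positive and negative modulators.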

[2] = NFAT Signaling Pathway (AID 444); details: Jurkat NFAT-bla M1, carbachol, beta-lactamase ratio, 5 h; at 17.2 µM (top of the series) unless noted;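 further: carbachol stimulus at about its EC50 of 1 µM final; on the % scale 0 is the no-effect control and ±100 the full control effect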
How it was run: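 Jurkat cells with NFAT-driven β-lactamase reporter and co-expressed M1 receptor, stimulated with carbachol (final 1 uM, ~EC50), compound titration, 5 h at 37 °C. CCF4 loaded 1 h at RT; 460/530 nm ratio gave %activity and AC50.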

[3] = Stat Signaling Pathway (AID 446); details: ME-180 SIE beta-lactamase reporter, IL-6 stimulated, 5 h; at 17.2 µM (top of the series) unless noted;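 further: ME-180 cervical cancer cells given 40 pM IL-6 alongside compound; SIE-controlled beta-lactamase reporter measured as 460/530 nm FRET emission ratio; on the % scale 0 is the no-effect control and ±100 the full control effect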
How it was run: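 ME-180 cells carrying a SIE-driven beta-lactamase reporter are stimulated with 40 pM IL-6 for 5 h at 37C in the presence of compound. The 460/530 nm FRET substrate ratio is read after 2.5 h at RT. Data are normalised to 300 pM IL-6 and to 125 nM JAK inhibitor controls.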

[4] = target: Glucocorticoid receptor (Homo sapiens) (UniProt P04150); test: GR-GFP Redistribution (AID 450;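 active means compounds whose dose series gives a full or clear partial fitted curve of increased nuclear translocation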; further: potency means the concentration at half of the fitted maximal effect)
Chain of Glucocorticoid receptor (Homo sapiens) (P04150 whole entry, looked up): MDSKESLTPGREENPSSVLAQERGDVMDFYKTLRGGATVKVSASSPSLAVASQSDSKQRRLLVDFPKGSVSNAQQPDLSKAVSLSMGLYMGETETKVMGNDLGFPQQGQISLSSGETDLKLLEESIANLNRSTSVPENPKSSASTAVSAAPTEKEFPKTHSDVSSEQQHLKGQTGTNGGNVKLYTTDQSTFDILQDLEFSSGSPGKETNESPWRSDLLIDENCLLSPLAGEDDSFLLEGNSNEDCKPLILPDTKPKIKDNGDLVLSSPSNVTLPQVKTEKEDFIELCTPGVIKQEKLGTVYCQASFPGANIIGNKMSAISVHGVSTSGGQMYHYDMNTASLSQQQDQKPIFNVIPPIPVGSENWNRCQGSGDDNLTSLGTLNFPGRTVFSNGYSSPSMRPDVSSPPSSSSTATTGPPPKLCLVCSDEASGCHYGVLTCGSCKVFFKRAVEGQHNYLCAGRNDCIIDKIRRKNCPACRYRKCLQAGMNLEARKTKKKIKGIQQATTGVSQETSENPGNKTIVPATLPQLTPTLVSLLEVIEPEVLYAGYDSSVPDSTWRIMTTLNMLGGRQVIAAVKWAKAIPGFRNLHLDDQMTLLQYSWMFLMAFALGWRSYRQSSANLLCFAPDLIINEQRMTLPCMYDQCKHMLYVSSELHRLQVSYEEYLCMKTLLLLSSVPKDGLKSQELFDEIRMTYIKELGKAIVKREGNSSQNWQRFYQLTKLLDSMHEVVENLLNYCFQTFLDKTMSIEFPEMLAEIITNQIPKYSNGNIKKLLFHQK

COc1ccc(NC(=O)C2CSC3c4ccccc4C(=O)N23)cc1 (stereo not drawn)
inactive: activity change, negative = inhibition [1] -4.43% | activity change, negative = inhibition [2] -13% | activity, negative = inhibition [3] 4.23% | Potency [4] > 20.6 µM

Cc1cc(=O)oc(C)c1C(=O)NC12CC3CC(CC(C3)C1)C2
inactive: activity change, negative = inhibition [1] -5.66% | activity change, negative = inhibition [2] 1.02% | activity, negative = inhibition [3] 1.82% | Potency [4] > 20.6 µM

C=CCN=C(C)C1=C(O)CCC1=O
inactive: activity change, negative = inhibition [1] 23.8% | activity change, negative = inhibition [2] -7.26% | activity, negative = inhibition [3] 20.3% | Potency [4] > 20.6 µM

COC(=O)CN1C2(C#N)CCCCC2CC2CCCCC21C#N (stereo not drawn)
inactive: activity change, negative = inhibition [1] 2.79% | activity change, negative = inhibition [2] -12.3% | activity, negative = inhibition [3] 13% | Potency [4] > 20.6 µM

CC(=O)c1cc(C#N)c(SCC(=O)C(C)(C)C)nc1C
inactive: activity change, negative = inhibition [1] -4.83% | activity change, negative = inhibition [2] -23.2% | activity, negative = inhibition [3] 12.6% | Potency [4] > 20.6 µM

Cc1ccc(-n2c(N)c(C(N)=O)sc2=S)cc1
inactive: activity change, negative = inhibition [1] 6.9% | activity change, negative = inhibition [2] 9.14% | activity, negative = inhibition [3] -24.5% | Potency [4] > 20.6 µM

O=c1cc(NCc2ccccc2)nc2n1CCCS2
inactive: activity change, negative = inhibition [1] 5.41% | activity change, negative = inhibition [2] 19% | activity, negative = inhibition [3] -19.7% | Potency [4] > 20.6 µM

Cc1nn(CC(N)=O)c(=O)c2ccccc12
inactive: activity change, negative = inhibition [1] 11.8% | activity change, negative = inhibition [2] 0.254% | activity, negative = inhibition [3] 9.04% | Potency [4] > 20.6 µM

CC1CCc2cc(F)cc3c(O)c(C(=O)NCC4CCCO4)c(=O)n1c23 (stereo not drawn)
inactive: activity change, negative = inhibition [1] -6.28% | activity change, negative = inhibition [2] -19.9% | activity, negative = inhibition [3] 1.8% | Potency [4] > 20.6 µM

CSCCC(CO)NC(=O)OCc1ccccc1 (stereo not drawn)
inactive: activity change, negative = inhibition [1] 0.666% | activity change, negative = inhibition [2] -0.945% | activity, negative = inhibition [3] 2.15% | Potency [4] > 20.6 µM

Nc1nnc(CC2=CCCCC2)s1
inactive: activity change, negative = inhibition [1] 1.59% | activity change, negative = inhibition [2] -3.51% | activity, negative = inhibition [3] 3.57% | Potency [4] > 20.6 µM

CCC(CC)C1C(C#N)=C(N)Oc2n[nH]c(C)c21 (stereo not drawn)
inactive: activity change, negative = inhibition [1] -22.7% | activity change, negative = inhibition [2] -13.2% | activity, negative = inhibition [3] -16.5% | Potency [4] > 20.6 µM

CC(C(=O)NC(=O)NCc1ccccc1)N1C(=O)c2ccccc2C1=O (stereo not drawn)
inactive: activity change, negative = inhibition [1] -0.38% | activity change, negative = inhibition [2] -0.399% | activity, negative = inhibition [3] 14.7% | Potency [4] > 20.6 µM

CCOc1cc(CN2CCOCC2)cc(C(C)=O)c1
inactive: activity change, negative = inhibition [1] 14.3% | activity change, negative = inhibition [2] -4.27% | activity, negative = inhibition [3] 1.95% | Potency [4] > 20.6 µM

COc1ccc(CN(C)CCc2ccccn2)c(OC)c1OC
inactive: activity change, negative = inhibition [1] -14.2% | activity change, negative = inhibition [2] -17.4% | activity, negative = inhibition [3] 11.1% | Potency [4] > 20.6 µM

CCC(=O)O[C@@H]1CC(=O)O[C@H](C)CC=CC=C[C@@H](O)[C@H](C)C[C@H](CC=O)[C@H](O[C@H]2O[C@H](C)[C@@H](O[C@H]3C[C@@](C)(O)[C@@H](OC(=O)CC)[C@H](C)O3)[C@H](N(C)C)[C@H]2O)[C@H]1OC
inactive: activity change, negative = inhibition [1] 1.11% | activity change, negative = inhibition [2] 8.88% | activity, negative = inhibition [3] -1.1% | Potency [4] > 20.6 µM

CCOc1nc(SC(C(C)=O)C(=O)Nc2ccccc2)nc(N(C)C)n1 (stereo not drawn)
inactive: activity change, negative = inhibition [1] -3.25% | activity change, negative = inhibition [2] 19.9% | activity, negative = inhibition [3] 72.5% | Potency [4] > 20.6 µM
